# Laboratory results: PubChem BioAssay (EPA / NIEHS)
# Values joined by “and” are separate entries in the source; they are usually repeats but may differ in a detail not shown here. Equal entries are not always repeated. Results filed as inconclusive are left out. Active and inactive are the calls of the source. How the source made its calls, unless noted: active means hit-call score of the fitted dose curve at least 0.9, where 1 is the maximum; inactive means score below 0.9.
# Columns and labels:
# [1] = read-out: Collagen I, COL1A1 (gene 1277); assay: BSK_MyoF_CollagenI: BioMAP Diversity Plus: MyoF Assay for Collagen I Biomarker Activity (AID 2284238); conditions: primary human lung fibroblasts
# Method in brief: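 Collagen I levels measured by ELISA on human lung fibroblast cultures 24 h post-dosing, with curve fitting in the positive direction relative to DMSO; SRB staining of parallel wells marked cytotoxicity.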
# [2] = read-out: Collagen III, COL3A1 (gene 1281); assay: BSK_MyoF_CollagenIII: BioMAP Diversity Plus: MyoF Assay for Collagen III Biomarker Activity (AID 2284239); conditions: primary human lung fibroblasts
# Method in brief: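 Collagen III biomarker quantified by ELISA in human lung fibroblast cultures 24 h after dosing. Activity fitted in the positive direction against DMSO as baseline.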
# [3] = UKN2_HCS_IMR90_cell_viability: Viability Assessment in the University of Konstanz (UKN) Leist Lab Neural Crest Cell Migration Assay in human induced IMR90 Pluripotent Stem Cells (UKN2) (AID 2284233);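 further: cells exposed to compound for 24 h after a 24 h migration phase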
# Method in brief: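 Viability read as calcein-AM fluorescence by high-content imaging, Hoechst co-stain, 30 min. Human iPSC (IMR90) neural crest cells had migrated 24 h into stopper-defined gaps before 24 h chemical exposure. Fitted bidirectionally relative to DMSO.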
# [4] = CCTE_Mundy_HCI_Cortical_NOG_NeuronCount: CCTE's Neurite Outgrowth Assay in rat cortical cells for Neuron Count, Mundy Lab (AID 2284236; active means hit-call score of the fitted dose curve at least 0.9, where 1 is the maximum;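 further: neurons counted by imaging betaIII-tubulin and Hoechst stained cortical cells; cells exposed to compound for about 48 hours before fixation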)
# Method in brief: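 Read-out: neuron number by high-content imaging of betaIII-tubulin (Alexa Fluor-488) and Hoechst-labelled rat primary cortical cells.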
# [5] = CCTE_Mundy_HCI_Cortical_NOG_BPCount: CCTE's Neurite Outgrowth Assay in rat cortical cells for Branch Point Count, Mundy Lab (AID 2284237)
# Method in brief: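 Measured 50.33 h after dosing, this morphology endpoint uses rat primary cortical cultures labelled for betaIII-tubulin. Branch points are quantified by high-content imaging, with DMSO as negative control and baseline.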
# [6] = CCTE_Mundy_HCI_hNP1_Casp3_7: CCTE's Caspase-Glo 3/7 Assay in human neuroprogenitor cells for Apoptosis, Mundy Lab (AID 2284240)
# Method in brief: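 Luminescent caspase-3/7 readout, 26.5 h post-dose, in human neural progenitor cells from WA09 embryonic stem cells. Cells grew 40–44 h at 37 °C, 5% CO2 before chemical addition. Activity analysed as signal increase over DMSO baseline.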
# [7] = CCTE_Mundy_HCI_Cortical_Synap_Neur_Matur_NeuronCount: CCTE's Synaptogenesis and Neurite Maturation Assay in rat cortical cells for Neuron Count, Mundy Lab (AID 2284242; active means hit-call score of the fitted dose curve at least 0.9, where 1 is the maximum;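 on AC50: hits reduce neuron count versus DMSO baseline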)
# Method in brief: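 Neuron counts come from automated high-content imaging of Hoechst nuclei and MAP2/synaptophysin immunostaining at DIV 12, with loss of signal judged against DMSO. Cultures of rat cortical cells had glial growth arrested by AraC at DIV 5; chemical exposure began DIV 7.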
# [8] = TAMU_PeakParms_SingleDonor1434_QT: Texas A&M University (TAMU) 1.5-hr Human Induced Pluripotent Stem Cell (iPSC)-derived Cardiomyocytes Calcium (Ca+2) Flux Assay for Cardiotoxicity: QT (decay-rise ratio) (AID 2284235; active means hit-call score of the fitted dose curve at least 0.9, where 1 is the maximum)
# Method in brief: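 Decay/rise ratio of calcium-flux fluorescence scored after 90 min exposure (37C) of donor 1434 iPSC cardiomyocytes to 0.2–100 uM (0.5% DMSO). Beat-cessation and severe-notch points removed; POD is EC05, a 5% rise over DMSO.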
# [9] = TAMU_HCS_1.5hr_SingleDonor1434_Cytotoxicity: Cytotoxicity Assessment using High-content Screening (HCS) Fluorescent Imaging for the Texas A&M University (TAMU) 1.5-hr Human Induced Pluripotent Stem Cell (iPSC)-derived Cardiotoxicity Assay (AID 2284234; active means hit-call score of the fitted dose curve at least 0.9, where 1 is the maximum)
# Method in brief: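 Nuclear counts from Hoechst 33342 imaging define cytotoxicity here, with EC10 (10% cell-count loss relative to DMSO) as point of departure. iPSC cardiomyocytes received 0.2-100 uM test chemical in 0.5% DMSO for 1.5 h at 37 C.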
# [10] = CCTE_Mundy_HCI_hNP1_CellTiter: CCTE's Cell Titer-Glo 2 Assay in human neuroprogenitor cells for Viability, Mundy Lab (AID 2284241; active means hit-call score of the fitted dose curve at least 0.9, where 1 is the maximum)
# Method in brief: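 Viability read as luminescent ATP content (CellTiter-Glo, 30 min room temperature) twenty-four hours after dosing, relative to DMSO. Cells: WA09-derived hNP1 neuroprogenitors on poly-L-ornithine/laminin, plated 40 to 44 hours before chemical.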
smiles,measurement,setting,value
OCCN1CCOCC1,outcome,[1],inactive
same,AC50,[2],0.016 µM (active)
CCCCCCCCCCCCS,AC50,[1],20 µM (active)
same,AC50,[2],27.9 µM (active)
CCCCC(CC)COC(=O)COc1ccc(Cl)cc1C (stereo not given),outcome,[3],inactive
same,outcome,[4],inactive
same,outcome,[5],inactive
same,AC50,[6],50 µM (active)
same,AC50,[7],11.9 µM (active)
CNC(=C[N+](=O)[O-])NCCSCc1ccc(CN(C)C)o1,outcome,[8],inactive
CC=CC(=O)C1=C(C)C=CCC1(C)C,outcome,[1],inactive
same,outcome,[2],inactive
O=S1(=O)CC(Cl)(Cl)C(Cl)(Cl)C1,AC50,[1],1.52 µM (active)
same,AC50,[2],1.89 µM (active)
CCOC(=O)C=Cc1ccccc1,outcome,[1],inactive
same,outcome,[2],inactive
CC/C(=C(\c1ccccc1)c1ccc(OCCN(C)C)cc1)c1ccccc1,AC50,[9],82.1 µM (active)
same,outcome,[8],inactive
O=C(O)C(F)(F)OC(F)(F)C(F)(F)OC(F)(F)C(F)(F)C(F)(F)C(F)(F)F,AC50,[1],30 µM (active) and 31.8 µM (active)
same,AC50,[2],42.2 µM (active) and 44.1 µM (active)
c1ccc2scnc2c1,outcome,[3],inactive
same,outcome,[4],inactive
same,outcome,[5],inactive
same,outcome,[6],inactive
O=C1OC2(c3ccc(O)cc3Oc3cc(O)ccc32)c2ccccc21,outcome,[1],inactive
same,outcome,[2],inactive
CC(=O)OCC=C(C)CCC=C(C)CCC=C(C)C,outcome,[1],inactive
same,outcome,[2],inactive
N#CCCNCCC#N,outcome,[8],inactive
same,outcome,[4],inactive
same,outcome,[5],inactive
same,outcome,[6],inactive
same,outcome,[10],inactive
C=C(F)C(=O)OC(C(F)(F)F)C(F)(F)F,outcome,[1],inactive
same,outcome,[2],inactive
c1ccc2c(c1)-c1ccc3ccc4cccc5cc-2c1c3c45,outcome,[1],inactive
same,AC50,[2],10 µM (active)
N[C@@H](CCC(=O)O)C(=O)O,outcome,[5],inactive
same,outcome,[6],inactive
same,outcome,[10],inactive
same,outcome,[7],inactive
CC(=O)OC(C)(C)C1CC=C(C)CC1 (stereo not given),outcome,[1],inactive
same,outcome,[2],inactive
CC1(C)[C@H](C=C(Cl)Cl)[C@H]1C(=O)OCc1cccc(Oc2ccccc2)c1,outcome,[1],inactive
same,outcome,[2],inactive
CCOC(=O)CCCCCCCCC(=O)OCC,outcome,[1],inactive
same,outcome,[2],inactive
OCC(F)(OC(F)(F)C(F)(OC(F)(F)C(F)(F)C(F)(F)F)C(F)(F)F)C(F)(F)F (stereo not given),AC50,[1],5.55 µM (active) and 3.38 µM (active)
same,AC50,[2],5.14 µM (active) and 4.82 µM (active)
CCCCCCCC1CCCC1=O (stereo not given),AC50,[1],32.6 µM (active)
same,AC50,[2],32.7 µM (active)
O=S(=O)(O)C(F)(F)C(F)(F)OC(F)(F)C(F)(F)F,outcome,[1],inactive
same,outcome,[2],inactive
c1ccc(Sc2ccccc2)cc1,AC50,[1],30.3 µM (active)
same,AC50,[2],34.2 µM (active)
CC(=O)CCC=C(C)CCC=C(C)C,outcome,[2],inactive
CC1=CC(C)C(C=O)C(C)C1 (stereo not given) (tested in a mixture with another compound),outcome,[1],inactive
same,outcome,[2],inactive
COc1ccccc1NC(=O)CC(C)=O,outcome,[1],inactive
same,outcome,[2],inactive
NC(=O)c1c(Cl)cccc1Cl,outcome,[1],inactive
same,outcome,[2],inactive
Nc1ccc(N)c([N+](=O)[O-])c1,outcome,[1],inactive
same,outcome,[2],inactive
C=CC(=O)OCC(CO)(COC(=O)C=C)COC(=O)C=C,AC50,[1],2.35 µM (active)
same,AC50,[2],1.25 µM (active)
CC(C)Cc1ccc(C(C)C(=O)O)cc1 (stereo not given),outcome,[3],inactive
same,outcome,[5],inactive
same,outcome,[1],inactive
same,outcome,[2],inactive
same,outcome,[6],inactive
same,outcome,[10],inactive
same,outcome,[7],inactive
C=C(C)C(=O)OCCC(F)(F)C(F)(F)C(F)(F)C(F)(F)C(F)(F)C(F)(F)C(F)(F)C(F)(F)F,outcome,[1],inactive
same,outcome,[2],inactive
CCC(=O)OCC=Cc1ccccc1,outcome,[1],inactive
same,outcome,[2],inactive
O=C(O)C(F)(F)C(F)(F)C(F)(F)C(F)(F)C(F)(F)C(F)(F)C(F)(F)C(F)F,outcome,[1],inactive
same,outcome,[2],inactive
CC(C)(C)c1cccc(O)c1,outcome,[1],inactive
same,outcome,[2],inactive
CCCCCCCCCC(=O)OCC,outcome,[1],inactive
same,outcome,[2],inactive
C=C1CC/C=C(\C)CC[C@@H]2[C@@H]1CC2(C)C,AC50,[1],25.7 µM (active)
same,AC50,[2],30.1 µM (active)
